The panel holds about 79,000 compounds, 15% with a hit somewhere; the sample as a whole holds those more often. No stated cut-off is given here; in the data, active means growth inhibition above about 70%; inactive means the rest.
Legend:
[1] = NCI Yeast Anticancer Drug Screen. Data for the rad50 strain (AID 155);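 further: 0% = growth of vehicle-only cultures of the same strain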; conditions: S. cerevisiae rad50 strain growth inhibition; at 50.0 µM; stronger effect = higher value
Procedure, shortened: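 Readout: growth inhibition relative to vehicle-treated cultures. Compound exposure was carried out in a genetically defined yeast strain deficient in DNA damage repair.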

[2] = NCI Yeast Anticancer Drug Screen. Data for the mec2-1 strain (AID 157); conditions: S. cerevisiae mec2-1 strain, at 50.0 µM, stronger effect = higher value
Procedure, shortened: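 Growth inhibition is read against vehicle-treated controls after compound exposure of the mec2-1 yeast strain, which is defective in DNA damage repair or cell cycle control.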

[3] = NCI Yeast Anticancer Drug Screen. Data for the sgs1 mgt1 strain (AID 161);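 further: 0% = growth of cultures given vehicle only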; conditions: S. cerevisiae sgs1 mgt1 strain, at 50.0 µM, stronger effect = higher value
Procedure, shortened: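 Compounds are added to genetically altered yeast, and growth is compared with cultures given vehicle alone to give percent inhibition.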

[4] = NCI Yeast Anticancer Drug Screen. Data for the cln2 rad14 strain (AID 165);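 further: 0% = growth equal to vehicle treated cultures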; conditions: S. cerevisiae cln2 rad14 strain, at 50.0 µM, stronger effect = higher value
Procedure, shortened: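 Growth inhibition, relative to vehicle-treated controls, is the read-out. The test organism is a yeast strain with defined genetic alterations, cln2 rad14.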

[5] = NCI Yeast Anticancer Drug Screen. Data for the bub3 strain (AID 167); conditions: S. cerevisiae bub3 mutant strain, at 50.0 µM, stronger effect = higher value
Procedure, shortened: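 Readout: yeast growth inhibition, expressed relative to vehicle-only wells. The test organism is a mutant strain from a panel with lesions in DNA repair or checkpoint genes.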

[6] = NCI Yeast Anticancer Drug Screen. Data for the mlh1 rad18 strain (AID 175); conditions: S. cerevisiae mlh1 rad18 strain growth inhibition; at 50.0 µM; stronger effect = higher value
Procedure, shortened: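 Cells of a genetically altered yeast strain, deficient in DNA damage repair, were treated with compound. Their growth was then compared with that of vehicle-treated cultures to give inhibition.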

Measured: growth inhibition

CCC(C)OC(=O)/C=C/c1ccccc1 (stereo unspecified)
inactive: [1] 1.35% | [2] 3.15% | [3] -1.8% | [4] -0.25% | [5] -10.2% | [6] -10.6%

COc1ccc(Cl)c2c(=O)c3ccc4c(c3[nH]c12)C(=O)c1ccccc1C4=O
inactive: [1] 21.8% | [2] -5.6% | [3] 4.25% | [4] -17.6% | [5] 3.8% | [6] 4.65%

CCCC(=O)n1[nH]c(=O)n(C(C)(C)C)c1=O
inactive: [1] 2.3% | [2] -7.65% | [3] 14.8% | [4] 6.4% | [5] 7.5% | [6] -22.8%

COc1ccc(C2OCC3(O)C(c4ccc(OC)c(OC)c4)OCC23)cc1OC (stereo unspecified)
inactive: [1] -0.85% | [2] -3.15% | [3] -1.35% | [4] 19.4% | [5] -9.8% | [6] 6.85%

O=S(=O)(CS(=O)(=O)c1ccccc1Br)c1ccccc1Br
inactive: [1] -7.65% | [2] 30.3% | [3] -16% | [4] 13% | [5] 1.95% | [6] 6.95%

CC(=O)/C(=C/n1ccc(=O)[nH]c1=S)C(=O)Nc1ccc([N+](=O)[O-])cc1
inactive: [1] -18.3% | [2] -18.8% | [3] -38.2% | [4] -20.4% | [5] -2.85% | [6] -10.9%

c1ccc2c3c(ccc2c1)Oc1ccc2ccccc2c1C3CCC1c2c(ccc3ccccc23)Oc2ccc3ccccc3c21
inactive: [1] -8.75% | [2] -19.6% | [3] -4.9% | [4] 1.5% | [5] -17.2% | [6] 7.75%

Clc1nc(-c2ccccc2)nc2ccccc12
inactive: [1] -10.1% | [2] -17.6% | [3] -18.2% | [4] -29.6% | [5] -19.8% | [6] -7.25%

O=C1c2ccc3c([nH]c4ccccc43)c2C(=O)N1c1ccccc1
inactive: [1] 19.7% | [2] -2% | [3] 21.8% | [4] 11.9% | [5] 13.3% | [6] 7.35%

Nc1nc(=O)n(C2CC(O)C(CO)O2)cc1I (stereo unspecified)
inactive: [1] -43.3% | [2] 1% | [3] 7.55% | [4] -17.2% | [5] -0.8% | [6] 11.2%

O=C(O)CCC1COc2ccccc2O1 (stereo unspecified)
inactive: [1] -12.2% | [2] -8.35% | [3] 0.8% | [4] -9.5% | [5] -14% | [6] -9.35%

Cc1nc(N/N=C/c2ccccc2Cl)[nH]c(=O)c1CCO
inactive: [1] -18.9% | [2] -2.8% | [3] -17.4% | [4] 12.2% | [5] -30.2% | [6] 4.15%

O=c1[nH]c2c(Cl)cccc2c2ccccc12
inactive: [1] 40.5% | [2] 18.9% | [3] -7.45% | [4] -18.1% | [5] -17.9% | [6] 14.3%

c1ccc(Cn2nnnc2Nc2ccccc2)cc1
inactive: [1] -19.2% | [2] -10.7% | [3] -3.65% | [4] 19.8% | [5] 26.4% | [6] 10.4%

O=C(NCCS(=O)(=O)N1C(=O)C2CCCN2C(=O)[C@@H]1Cc1ccccc1)OCc1ccccc1 (stereo partly specified)
inactive: [1] -4.35% | [2] -0.55% | [3] -4.35% | [4] 19.4% | [5] 5.8% | [6] 26.1%

COC(=O)CC/C=N/NC(N)=O
inactive: [1] 10.2% | [2] 4.5% | [3] 7.7% | [4] -17.8% | [5] 2.35% | [6] -4.05%

COc1ccc2c(=O)c(O)c(-c3ccc(OC)c(OC)c3)oc2c1
inactive: [1] 12.7% | [2] 5.35% | [3] -18.6% | [4] -9.1% | [5] -1.25% | [6] 18.4%

COc1cccc(C2C3=C(COC3=O)Oc3cc4c(cc32)OCO4)c1 (stereo unspecified)
inactive: [1] -41.1% | [2] -24.4% | [3] -31.4% | [4] -1.6% | [5] -4.55% | [6] -14.2%

Cn1c2ccccc2c(=O)c2cc(NC(=O)/C=C/C(=O)Nc3ccc4c(c3)c(=O)c3ccccc3n4C)ccc21
inactive: [1] -3.25% | [2] 0.75% | [3] -2.7% | [4] -14.6% | [5] -3.8% | [6] 5.9%

CC(C)(C)c1cc2ccc(C(N)=O)cc2c(=O)[nH]1
inactive: [1] -23.7% | [2] -29.8% | [3] -1.65% | [4] 1.2% | [5] -8.8% | [6] -4.95%

COCCN1CC(=O)N2Cc3ccccc3CN2C(=O)C1
inactive: [1] -4.6% | [2] -13.8% | [3] -6.15% | [4] -9.5% | [5] -3% | [6] -6.65%

COC(=O)C1CCC(=O)N1Cc1csc(-c2ccccc2)n1 (stereo unspecified)
inactive: [1] -12.1% | [2] -6.95% | [3] -6.8% | [4] -24.7% | [5] -14.8% | [6] -11.8%

COc1ccc(/C=N/NC(=O)c2ccc(N)cc2)cc1
inactive: [1] -1.65% | [2] 3% | [3] 14.4% | [4] -15.9% | [5] 22.4% | [6] 8.75%

NC(Cc1ccccc1CP(=O)(O)O)C(=O)O (stereo unspecified)
inactive: [1] -46.8% | [2] -41.1% | [3] -16.4% | [4] -4.9% | [5] -29.9% | [6] -44.2%

Oc1cccnc1I
inactive: [1] 24.4% | [2] 3.1% | [3] 18.5% | [4] 19.5% | [5] 18% | [6] 10.2%

CCN(c1ccccc1)S(=O)(=O)c1ccccc1N
inactive: [1] -0.75% | [2] -13.2% | [3] 10.7% | [4] 14.4% | [5] -3.6% | [6] -0.4%

c1ccc(N=c2snc3scc(-c4ccccc4)n23)cc1
inactive: [1] 28.4% | [2] 6.95% | [3] 13.8% | [4] 17.6% | [5] 33.5% | [6] 16.6%

N#C/C=C(\N)C(C#N)C#N
inactive: [1] -4.85% | [2] -25.9% | [3] -3.15% | [4] 6.75% | [5] -3.6% | [6] 4.8%

CC(=O)OCC1OC(n2c(C)cc(C)c(C#N)c2=S)C(OC(C)=O)C(OC(C)=O)C1OC(C)=O (stereo unspecified)
inactive: [1] 21.2% | [2] 16.6% | [3] -5.35% | [4] -14.9% | [5] -6.05% | [6] 32.4%

ClC1=CC(Cl)=C2N=C(N3CCCC3)N=C3N=C(N4CCCC4)N=C1N32
inactive: [1] -15.2% | [2] -5.45% | [3] -19.7% | [4] -10.6% | [5] 1.6% | [6] 4.55%

Nc1ccc(S(=O)(=O)O)cc1Cl
inactive: [1] -12.5% | [2] -12% | [3] -5.25% | [4] -9.9% | [5] -10.4% | [6] -3.5%

Nc1nc2nc[n-]c2c(=O)[nH]1.[NH2-].[NH2-].[NH2-].[NH2-].[NH2-].[Ru+6]
inactive: [1] 20.6% | [2] 4.55% | [3] 4.9% | [4] 2.5% | [5] -5.8% | [6] -4.9%

CC1CCC(C(C)C)C(OS(=O)(=O)c2ccccc2)C1 (stereo unspecified)
inactive: [1] 0.1% | [2] -26.7% | [3] -10.4% | [4] 17.3% | [5] 11.6% | [6] 1.8%

Cc1cc(C)c2cnnn2n1
inactive: [1] 10.1% | [2] -14.1% | [3] 0.6% | [4] 15.4% | [5] -21.1% | [6] -2.75%

CCCc1ccccc1[N+](=O)[O-]
inactive: [1] 0.25% | [2] -14.9% | [3] -10.5% | [4] -4.35% | [5] 8.7% | [6] -7.1%

NC(=O)C1(c2cccs2)CCCC1
inactive: [1] 4.9% | [2] 3.4% | [3] 6.5% | [4] -26.1% | [5] -12.3% | [6] 26.2%

NC(=O)Nc1ccc(Cc2ccc(NC(N)=O)cc2)cc1
inactive: [1] -15.4% | [2] -26.8% | [3] 10.7% | [4] 10.8% | [5] 12.9% | [6] 12.3%

O=[N+]([O-])c1ccc(OCc2ccc(CBr)cc2)c(Cl)c1
inactive: [1] 4.1% | [2] 29.6% | [3] 15.4% | [4] -13.7% | [5] 16% | [6] 22.5%

C#CC[N+](C)(CC#C)CC#C
inactive: [1] 9.85% | [2] 7.8% | [3] 13% | [4] 11.9% | [5] 9.7% | [6] 9.2%

CCC(CO)NC(=O)/C=C/c1ccccc1Cl (stereo unspecified)
inactive: [1] 7% | [2] 14.4% | [3] 1.55% | [4] 2.3% | [5] -0.7% | [6] 10.5%

CCc1ccc(N=Nc2c(F)c(F)c(N(C)C)c(F)c2F)cc1
inactive: [1] -2.4% | [2] 7.7% | [3] 6.85% | [4] 4.1% | [5] 1.05% | [6] -1.25%
